Experimental data published in PubChem BioAssay (EPA / NIEHS).
Activity calls are given as the source filed them. Rule for the calls: active = hit-call score of the fitted dose curve at least 0.9, where 1 is the maximum; inactive = score below 0.9.

Read-out: Cytochrome P450 (CYP24A1), CYP24A1 (gene 1591)
Test: LTEA_HepaRG_CYP24A1: Life Technologies and Expression Analysis (LTEA) Assay for Cytochrome P450 (CYP24A1) using HepaRG (AID 2283478)
Details: mRNA level, 48 h; actives raise or lower the signal
Method: LTEA_HepaRG is a cell based, multiplexed-readout assay that uses HepaRG, a human liver cell line, with measurements taken at 48 hours after chemical dosing on a 96-well plate.LTEA_HepaRG_CYP24A1 is one of 102 assay component(s) measured in the LTEA HepaRG cell culture assay. It is a marker of NR mediated metabolism.Data from the assay component LTEA_HepaRG_CYP24A1 was analyzed into 1 endpoint. This assay endpoint, LTEA_HepaRG_CYP24A1, was analyzed with bidirectional fitting relative to DMSO as the negative control and baseline of activity. Using a type of inducible reporter, measures of mRNA induction for gain or loss-of-signal activity can be used to understand regulation of transcription factor activity. To generalize the intended target to other relatable targets, this assay endpoint is annotated to the cyp intended target family, where the subfamily is xenobiotic metabolism.
A total of 1060 chemcials from the ToxCast library were tested in eight-point concentration-response experiments. Cell culture and cytotoxicity assays were conducted at Thermo Fisher Scientific's Custom Services facility (Madison, WI). A single lot of human HepaRG cells (Thermo Fisher Scientific, Frederick, MD) was used for the cell culture experiments. 96-well format collagen type I coated plates of human HepaRG cells were prepared using established methods. Briefly, cryopreserved HepaRG cells were thawed, plated at a density of approximately 100,000 cells/well in HepaRG Thaw, Plate, and General Purpose media (HPRG770, Thermo Fisher Scientific), and incubated for 48 hours. 0.5% DMSO was selected as vehicle control to balance the requisite need of DMSO in HepaRG cultures to maintain differentiation (for example, baseline metabolism, proportions of hepatocytes vs. cholangiocytes), while enabling further hepatic receptor pathway activation (for example, PXR and CAR) in response to chemical exposure. 48 hours after plating, the culture medium was replaced with HepaRG Serum-Free Incudtion Media. Cells were exposed to each test chemical in duplicate and maintained in CO2 incubators for another 48 hours. Chemical plates were thawed to room temperature and 200x concentrations of treatment groups were prepared. 8-point conentration-reponse curves were made with the highest exposure at 100 uM, followed by half-log dilutions, all in 0.5% DMSO. Each test plate contained variouse controls, induction positive controls (1mM phenobarbital), cytotoxicity positive controls ([…] aflatoxin B1), vehicle controls (0.5% DMSO), and total lysis controls (0.5% DMSO). Cell morphology images were taken using an Essen IncuCyte FLR automated microscope, with six 96-well plates imaged in about 24 minutes. Images were captured and exported and JPEG files. Spent culture media was transfered to black-well plates for the LDH assay, and remaining media was sorted at -80 C for later use. Cells were treated with RLT buffer and frozen until shipped for gene expression analysis. Total RNA was isolated from the cell suspension in 75 uL of Buffer RLT (Qiagen, Germantown, MD 20874) by Quintiles/Expression Analysis (Durham, NC) using a custom isolation procedure. Total RNA from each plate well was transferred to a preamplification plate. Fluidigm's 96.96 Dynamic ArrayTM (Fluidigm, Amsterdam, the Netherlands) technology was used for gene expression analyses by quantitative reverse transcription polymerase chain reaction (qRT-PCR, performed by Quintiles/Expression Analysis, Durham, NC)89. Standard TaqManTM Assays (Applied Biosystems/ThermoFisher Scientific, Foster City, CA) were used to assess the expression of 93 genes selected based on their selectivity and sensitivity to important hepatic receptors known to be modulated by environmental chemicals; importance in human hepatocyte functionality; and hepatotoxicity. […]

Structure (SMILES) | outcome | AC50
Clc1cc(Cl)c(Cl)cc1Cl | inactive | 
FC(F)(F)C(F)(F)C(F)(F)C(F)(F)C(F)(F)C(F)(F)CCI | inactive | 
Nc1ccc(S(=O)(=O)c2ccc(N)cc2)cc1 |  | 12.7 µM (active)
CCOc1ccc2c(c1)C(C)=CC(C)(C)N2 | inactive | 
CN1CCN(Cc2cc(-c3ccc4[nH]c(=O)oc4c3)co2)[C@@H](c2ccc(F)cc2)C1 | inactive | 
Cc1oc(-c2ccccc2)nc1CCOc1cccc2c1ccn2CCC(=O)O | inactive | 
CCCCCCCCCCCCCCCC | inactive | 
COC(=O)c1ccc(O)cc1 | inactive | 
O=C(OCCCCCOC(=O)c1ccccc1)c1ccccc1 | inactive | 
C[Si]1(C)O[Si](C)(C)O[Si](C)(C)O[Si](C)(C)O1 | inactive | 
CCCCCCC(=O)OCC | inactive | 
CCCCOC(=O)CCCCCCCCC(=O)OCCCC | inactive | 
CC(CO)OC(C)CO (stereo not given) (tested in a mixture with another compound) | inactive | 
Cc1ccc2ncccc2c1 | inactive | 
Cc1cccc(Nc2cc(Cl)nc(SCC(=O)O)n2)c1C | inactive | 
CC(=O)C(C)=CC1C(C)=CCCC1(C)C (stereo not given) | inactive | 
CCCc1cc(=O)[nH]c(=S)[nH]1 | inactive | 
O=[N+]([O-])C(CO)(CO)CO | inactive | 
CNC(=O)[C@H]1O[C@@H](n2cnc3c(NCc4cc(Cl)ccc4OCc4cc(C)no4)ncnc32)[C@H](O)[C@@H]1N | inactive | 
CC=Cc1ccc(O)c(OC)c1 | inactive | 

Structure (SMILES) | outcome | AC50
CCCCCCOCCO | inactive | 
Nc1nc(N)c2nc(CNc3ccc(C(=O)N[C@@H](CCC(=O)O)C(=O)O)cc3)cnc2n1 | inactive | 
Cc1ccc(C)c(C)c1 | inactive | 
CCCCCCCCCCCCCO | inactive | 
Nc1ccc2c(c1)C(=O)c1ccccc1C2=O | inactive | 
CCCCCCCCCCCC(=O)OC | inactive | 
Cc1cccc(C)c1O | inactive | 
CCCCCCCC=O | inactive | 
O=c1[nH]cc(F)c(=O)[nH]1 | inactive | 
CC(=O)Oc1ccccc1C(=O)O | inactive | 
OC[C@@H](O)[C@@H](O)[C@H](O)[C@H](O)CO | inactive | 
C=CCOC(=O)c1ccccc1C(=O)OCC=C | inactive | 
Cc1ccc(Cl)cc1 | inactive | 
Cc1cccc([N+](=O)[O-])c1C | inactive | 
CNCc1cc(F)ccc1Oc1ccc(Cl)c(Cl)c1 | inactive | 
CC(=O)OC/C=C(\C)CCC=C(C)C | inactive | 
CCc1c(C(=O)NN2CCCCC2)nn(-c2ccc(Cl)cc2Cl)c1-c1ccc(Br)cc1 | inactive | 
COc1cc(-c2nc(NC(=O)c3cc4cc(C)cc(C)c4n3CC(=O)O)sc2CCC2CCCCC2)c(OC)cc1Cl | inactive | 
CCCCCCCCCCC | inactive | 
CC1(C)CC(N=C=O)CC(C)(CN=C=O)C1 (stereo not given) | inactive | 
